ADAM17 inh – ADAM17 inhibitors, primary screen, biochemical, QFRET | Disintegrin and metalloproteinase domain-containing protein 17 (Homo sapiens), P78536 | recombinant ADAM17, EDANS/DABCYL FRET peptide cleavage | inhibition, % at 6.95 µM | 370,000 tested, 0.83% active | AID 720648, 2013;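 active = inhibition above the mean of compounds lying between control limits plus 3 SD, set per campaign, cut at about 8.5% in these data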;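 also: 0% = DMSO-only wells as the low control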
ADAM10 inh – human ADAM10 inhibitors, primary screen, biochemical, QFRET, HTS | Disintegrin and metalloproteinase domain-containing protein 10 (Homo sapiens), O14672 | recombinant ADAM10, EDANS/DABCYL FRET peptide cleavage, 3 h | inhibition, % at 7 µM | 370,000 tested, 0.62% active | AID 720582, 2013;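 active = inhibition above a per-campaign cutoff equal to the mean of compounds falling between control-based bounds plus 3 SD, cut at about 20% in these data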;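 also: 0% = DMSO wells while the 100% control is not disclosed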
A3A deaminase – APOBEC3A ssDNA deaminase inhibitors, primary screen, selectivity assay for APOBEC3G inhibitor project, biochemical, FAM/TAMRA oligo cleavage fluorescence. recombinant A3A, FAM/TAMRA ssDNA deamination fluorescence. inhibition, % at 20 µM. 330,000 tested, 0.41% active. AID 493011, 2011;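 active = at least 40% inhibition at 20 µM here, with at most 30% in a related deaminase screen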;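 also: plate controls were A3A with DMSO for no effect and wells lacking A3A enzyme for full effect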
CendR NRP1 mod – modulators of CendR peptide binding to NRP-1, primary screen, biochemical, fluorescence polarization, uHTS; Neuropilin-1 (Homo sapiens), O14786; inhibition, % at 25 µM; FAM-RPARPAR peptide binding to NRP-1; 360,000 tested, 0.85% active;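 active = inhibition or corrected inhibition above about 18%, plus a signal ratio from 0.5 to 1.5, limit read from the data, passing the limit was not always enough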
Target sequence (O14786 whole entry, looked up): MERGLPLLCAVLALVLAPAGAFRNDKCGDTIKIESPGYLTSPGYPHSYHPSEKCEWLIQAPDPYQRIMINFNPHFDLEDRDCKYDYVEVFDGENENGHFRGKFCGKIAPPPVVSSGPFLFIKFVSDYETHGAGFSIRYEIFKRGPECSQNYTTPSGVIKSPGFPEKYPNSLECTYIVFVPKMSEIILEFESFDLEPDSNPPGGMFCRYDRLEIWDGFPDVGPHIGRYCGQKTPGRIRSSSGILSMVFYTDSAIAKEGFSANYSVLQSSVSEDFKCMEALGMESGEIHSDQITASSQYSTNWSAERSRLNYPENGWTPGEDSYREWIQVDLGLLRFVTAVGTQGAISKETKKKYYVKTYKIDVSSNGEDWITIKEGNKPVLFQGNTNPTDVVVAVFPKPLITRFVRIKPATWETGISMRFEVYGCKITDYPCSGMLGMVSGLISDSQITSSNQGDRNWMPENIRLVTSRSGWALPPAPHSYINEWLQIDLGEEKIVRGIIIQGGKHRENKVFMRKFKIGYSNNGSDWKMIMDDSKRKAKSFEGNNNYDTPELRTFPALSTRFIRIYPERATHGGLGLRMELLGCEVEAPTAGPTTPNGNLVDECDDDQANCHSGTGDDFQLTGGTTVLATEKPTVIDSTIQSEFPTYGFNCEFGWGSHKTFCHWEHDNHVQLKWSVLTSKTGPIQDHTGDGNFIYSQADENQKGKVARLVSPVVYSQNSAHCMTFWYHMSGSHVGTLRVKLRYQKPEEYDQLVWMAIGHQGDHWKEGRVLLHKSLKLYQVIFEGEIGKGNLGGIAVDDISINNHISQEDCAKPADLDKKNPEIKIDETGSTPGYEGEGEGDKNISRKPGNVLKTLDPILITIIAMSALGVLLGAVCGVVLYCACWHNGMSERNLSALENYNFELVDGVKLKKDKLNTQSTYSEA
APOBEC3G inh – APOBEC3G DNA deaminase inhibitors, primary screen, biochemical, fluorescence, single-stranded DNA substrate, uHTS | DNA dC->dU-editing enzyme APOBEC-3G (Homo sapiens), Q9HC16 | recombinant A3G, ssDNA deamination FAM/TAMRA fluorescence | inhibition, % at 20 µM | 330,000 tested, 0.28% active;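 active = inhibition of at least 40% at 20 µM, with no more than 30% in the related APOBEC3A deaminase screen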;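 also: plate controls were DMSO wells with A3G for no effect and wells lacking A3G enzyme for full effect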
ADAM10 confirm – human ADAM10 inhibitors, confirmation, biochemical, QFRET, triplicate. AID 743208, 2013. 2,100 tested, 1% active. inhibition, % at 6.95 µM. shares compounds with ADAM10 inh. ADAM10 QFRET peptide cleavage, EDANS fluorescence;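 active = inhibition above about 20% chosen separately for each screening run, limit read from the data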;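 also: 0% = DMSO wells and 100% = marimastat wells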
ADAM17 counter – ADAM17 inhibitors, counter-screen for ADAM10 exosite inhibitor project, biochemical, QFRET, high throughput; 2,100 tested, 0.5% active; inhibition, % at 6.95 µM; shares compounds with ADAM10 inh; ADAM17 QFRET peptide cleavage, EDANS fluorescence; AID 743214, 2013;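 active = mean triplicate inhibition above the solvent-only control wells' mean plus 3 SD, cut at about 12% in these data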;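 also: 0% = DMSO wells and 100% = marimastat wells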
ADAM10 ctr – ADAM10 inhibitors, counter-screen for ADAM17 exosite inhibitor project, biochemical, FRET, human ADAM10. 2,900 tested, 47% active. recombinant ADAM10, EDANS/DABCYL FRET peptide cleavage, 3 h. inhibition, % at 6.95 µM. shares compounds with ADAM17 inh. AID 743256, 2014;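 active = mean inhibition over the triplicate runs exceeds the activity threshold set in the earlier primary screen, cut at about 20% in these data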;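 also: 0% = DMSO wells and 100% = marimastat wells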
ADAM17 confirm – ADAM17 inhibitors, hit retest, confirmation, biochemical, QFRET peptide cleavage. shares compounds with ADAM17 inh. recombinant ADAM17, EDANS/DABCYL QFRET peptide cleavage. inhibition, % at 6.95 µM. 2,900 tested, 65% active. AID 743257, 2014;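 active = mean inhibition across replicates above the hit cutoff set in the primary screen, cut at about 8.5% in these data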;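 also: 0% = DMSO wells and 100% = marimastat wells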
* hit, by the source's call; nt = no result shown. Only some compounds are listed: those with a hit (about 2.4% of all), similar ones and a draw of the others.

SMILES	ADAM17 inh	ADAM10 inh	A3A deaminase	CendR NRP1 mod	APOBEC3G inh	ADAM10 confirm	ADAM17 counter	ADAM10 ctr	ADAM17 confirm
C[C@H]1CN([C@@H](C)CO)C(=O)Cc2cc(NC(=O)CCC(F)(F)F)ccc2O[C@H]1CN(C)Cc1ccc(C(F)(F)F)cc1	11*	25*	2	18	-1	2	2	27*	16*
C[C@H](NC(=O)c1nc[nH]c1C(=O)N[C@@H](Cc1ccccc1)C(=O)OC(C)(C)C)C(=O)OC(C)(C)C	10.0*	22*	-1	-2	-7	1	0	50*	24*
CCOC(=O)c1c(N)sc(C(O)(C(F)(F)F)C(F)(F)F)c1-c1ccc(Cl)cc1	11*	37*	-2	0	-8	8	2	47*	24*
O=C(NCc1ccccc1)[C@@H]1CCCN1C(=O)[C@H]1CCCN1C(=O)c1cc(F)cc(F)c1	2	-1	nt	nt	nt	nt	nt	nt	nt
COc1cccc(NC(=O)CN2C(=O)C(c3ccc(C)cc3)=NC23CCCCCC3)c1	2	2	-1	-4	-8	nt	nt	nt	nt
c1ccc(Nc2nc(N3CCOCC3)nc(N3CCOCC3)n2)cc1	0	4	-5	12	-10	nt	nt	nt	nt
CC(=O)Nc1ccc(NC(=O)C(Sc2ccccc2)c2ccccc2)cc1 (centres undefined)	-1	5	-1	7	1	nt	nt	nt	nt
CCOC(=O)C1CSCCS(=O)(=O)N1Cc1cccc(F)c1 (centres undefined)	-2	-6	nt	nt	nt	nt	nt	nt	nt
COc1ccc(S(=O)(=O)N(C)C[C@@H]2Oc3c(NC(=O)Nc4ccccc4)cccc3C(=O)N([C@@H](C)CO)C[C@H]2C)cc1	-2	-3	nt	nt	nt	nt	nt	nt	nt
CCc1cccc2c(C(=O)CN3C(=O)NC(C)(c4cccc5ccccc45)C3=O)c[nH]c12 (centres undefined)	9.6*	30*	1	-20	-5	8	2	28*	16*
NS(=O)(=O)c1ccc(NC(CNS(=O)(=O)c2ccccc2)c2ccccc2)cc1 (centres undefined)	-5	-5	-7	-6	-18	nt	nt	nt	nt
COc1cc2c(cc1NC(=O)C(C)Sc1ccc(NC(C)=O)cc1)oc1ccccc12 (centres undefined)	22*	47*	5	-1	0	9	3	32*	18*
O=C(N/N=C/c1ccc(Br)o1)/C(=C/c1ccc([N+](=O)[O-])cc1)NC(=O)c1ccccc1	13*	31*	0	3	-1	2	1	32*	17*
COc1cc([N+](=O)[O-])cc(/C=N/NC(=O)C(C)Nc2ccccc2C)c1O (centres undefined)	10.0*	26*	1	-20	3	0	1	24*	12*
CCc1cccc(C)c1NC(=O)CN1CCN(S(=O)(=O)c2ccc(C(C)(C)C)cc2)CC1	10.0*	24*	-1	-1	-2	0	0	7	7
C=CCC[C@@H](Cc1ccc(F)cc1)C(=O)OC[C@@H](Cc1c[nH]c2ccccc12)NC(=O)[C@@H](CC=C)CC(=O)NCCO	17*	28*	-3	-4	-6	3	0	29*	15*
OC(c1ccccc1)(c1nc(-c2cccc(F)c2)cs1)C(F)(F)F (centres undefined)	12*	33*	nt	0	nt	8	2	39*	18*
COc1cc(/C=C2/SC(=S)N(Cc3ccccc3)C2=O)ccc1O	12*	23*	-7	-206	-26	7	2	38*	22*
CC(=O)Nc1cccc(-c2nc3ccccc3[nH]2)c1	-6	-8	2	0	-4	nt	nt	nt	nt
CCc1nc2ccccc2c(C(=O)OCC(=O)Nc2ccc(S(=O)(=O)N3CCOCC3)cc2)c1C	10.0*	20*	3	12	3	9	2	21*	12*
COc1ccc(CN(C(=O)c2nsc(Cl)c2Cl)C(C(=O)NC2CCCCC2)c2ccc(OC)cc2)cc1 (centres undefined)	8.8*	28*	1	-16	6	7	2	8	9.6*
CCC(=O)N(Cc1ccco1)c1nc(C(=O)Nc2ccc(Cl)cc2)c(C)s1	11*	22*	-2	-14	0	11	3	32*	17*
OC(c1ccccc1)(c1nc(-c2ccc3c(c2)OCO3)cs1)C(F)(F)F (centres undefined)	9.2*	23*	nt	-1	nt	13	4	25*	14*
C[C@H]1[C@@H](NC(=O)c2cccc(N(C)C)c2)CC[C@@]23CCCN2C(=O)CCC[C@@H]13	-28	-87	nt	nt	nt	nt	nt	nt	nt
CCOc1cc(C(c2c(C)[nH][nH]c2=O)c2c(C)[nH][nH]c2=O)ccc1OC(=O)c1cccc([N+](=O)[O-])c1	24*	27*	10	10	6	4	1	12	7
C#CCN(Cc1cccc(F)c1)C(=O)c1nnc2c3cc(F)ccc3n(S(=O)(=O)c3ccc(OC)cc3)c2n1	4	-4	nt	nt	nt	nt	nt	nt	nt
O=C(CSc1ccc(Cl)cc1Cl)N1CCC(c2nc3ccccc3s2)CC1	12*	21*	1	-11	-4	11	4	18	13*
CC(C)(C)c1ccc(-c2cn(C[C@H](Cc3ccccc3)n3c(=O)c4ccccc4n3Cc3ccco3)nn2)cc1	-6	-37	nt	nt	nt	nt	nt	nt	nt

Assay outcomes as filed in PubChem BioAssay.
